The test concerns the target Voltage-dependent N-type calcium channel subunit alpha-1B (Homo sapiens) (UniProt Q00975). In words: disruptors of CaV2.2 binding to Mint1 – biochemical, HTRF (AID 2073). The note with it: HTRF protein-protein interaction, Mint1-CaV2.2, at 20 µM, stronger effect = higher value.
Where [1] appears, read: measured here: average of repeat tests.

The whole screen tested about 290,000 compounds, of which about 570 (0.2%) were called active. Roughly 1% stayed inconclusive and do not appear here. Cut-off read from the data, not from the text of the source: active = inhibition mostly above about 51% (no sharp cut-off); inconclusive = no clear call, values can overlap the other calls; inactive = mostly below about 53%. This excerpt belongs to a sample that is enriched for actives.

For orientation: inhibition means the change of the read-out against control, counted positive when it falls.

Sequence of Voltage-dependent N-type calcium channel subunit alpha-1B (Homo sapiens) (Q00975 whole entry, looked up): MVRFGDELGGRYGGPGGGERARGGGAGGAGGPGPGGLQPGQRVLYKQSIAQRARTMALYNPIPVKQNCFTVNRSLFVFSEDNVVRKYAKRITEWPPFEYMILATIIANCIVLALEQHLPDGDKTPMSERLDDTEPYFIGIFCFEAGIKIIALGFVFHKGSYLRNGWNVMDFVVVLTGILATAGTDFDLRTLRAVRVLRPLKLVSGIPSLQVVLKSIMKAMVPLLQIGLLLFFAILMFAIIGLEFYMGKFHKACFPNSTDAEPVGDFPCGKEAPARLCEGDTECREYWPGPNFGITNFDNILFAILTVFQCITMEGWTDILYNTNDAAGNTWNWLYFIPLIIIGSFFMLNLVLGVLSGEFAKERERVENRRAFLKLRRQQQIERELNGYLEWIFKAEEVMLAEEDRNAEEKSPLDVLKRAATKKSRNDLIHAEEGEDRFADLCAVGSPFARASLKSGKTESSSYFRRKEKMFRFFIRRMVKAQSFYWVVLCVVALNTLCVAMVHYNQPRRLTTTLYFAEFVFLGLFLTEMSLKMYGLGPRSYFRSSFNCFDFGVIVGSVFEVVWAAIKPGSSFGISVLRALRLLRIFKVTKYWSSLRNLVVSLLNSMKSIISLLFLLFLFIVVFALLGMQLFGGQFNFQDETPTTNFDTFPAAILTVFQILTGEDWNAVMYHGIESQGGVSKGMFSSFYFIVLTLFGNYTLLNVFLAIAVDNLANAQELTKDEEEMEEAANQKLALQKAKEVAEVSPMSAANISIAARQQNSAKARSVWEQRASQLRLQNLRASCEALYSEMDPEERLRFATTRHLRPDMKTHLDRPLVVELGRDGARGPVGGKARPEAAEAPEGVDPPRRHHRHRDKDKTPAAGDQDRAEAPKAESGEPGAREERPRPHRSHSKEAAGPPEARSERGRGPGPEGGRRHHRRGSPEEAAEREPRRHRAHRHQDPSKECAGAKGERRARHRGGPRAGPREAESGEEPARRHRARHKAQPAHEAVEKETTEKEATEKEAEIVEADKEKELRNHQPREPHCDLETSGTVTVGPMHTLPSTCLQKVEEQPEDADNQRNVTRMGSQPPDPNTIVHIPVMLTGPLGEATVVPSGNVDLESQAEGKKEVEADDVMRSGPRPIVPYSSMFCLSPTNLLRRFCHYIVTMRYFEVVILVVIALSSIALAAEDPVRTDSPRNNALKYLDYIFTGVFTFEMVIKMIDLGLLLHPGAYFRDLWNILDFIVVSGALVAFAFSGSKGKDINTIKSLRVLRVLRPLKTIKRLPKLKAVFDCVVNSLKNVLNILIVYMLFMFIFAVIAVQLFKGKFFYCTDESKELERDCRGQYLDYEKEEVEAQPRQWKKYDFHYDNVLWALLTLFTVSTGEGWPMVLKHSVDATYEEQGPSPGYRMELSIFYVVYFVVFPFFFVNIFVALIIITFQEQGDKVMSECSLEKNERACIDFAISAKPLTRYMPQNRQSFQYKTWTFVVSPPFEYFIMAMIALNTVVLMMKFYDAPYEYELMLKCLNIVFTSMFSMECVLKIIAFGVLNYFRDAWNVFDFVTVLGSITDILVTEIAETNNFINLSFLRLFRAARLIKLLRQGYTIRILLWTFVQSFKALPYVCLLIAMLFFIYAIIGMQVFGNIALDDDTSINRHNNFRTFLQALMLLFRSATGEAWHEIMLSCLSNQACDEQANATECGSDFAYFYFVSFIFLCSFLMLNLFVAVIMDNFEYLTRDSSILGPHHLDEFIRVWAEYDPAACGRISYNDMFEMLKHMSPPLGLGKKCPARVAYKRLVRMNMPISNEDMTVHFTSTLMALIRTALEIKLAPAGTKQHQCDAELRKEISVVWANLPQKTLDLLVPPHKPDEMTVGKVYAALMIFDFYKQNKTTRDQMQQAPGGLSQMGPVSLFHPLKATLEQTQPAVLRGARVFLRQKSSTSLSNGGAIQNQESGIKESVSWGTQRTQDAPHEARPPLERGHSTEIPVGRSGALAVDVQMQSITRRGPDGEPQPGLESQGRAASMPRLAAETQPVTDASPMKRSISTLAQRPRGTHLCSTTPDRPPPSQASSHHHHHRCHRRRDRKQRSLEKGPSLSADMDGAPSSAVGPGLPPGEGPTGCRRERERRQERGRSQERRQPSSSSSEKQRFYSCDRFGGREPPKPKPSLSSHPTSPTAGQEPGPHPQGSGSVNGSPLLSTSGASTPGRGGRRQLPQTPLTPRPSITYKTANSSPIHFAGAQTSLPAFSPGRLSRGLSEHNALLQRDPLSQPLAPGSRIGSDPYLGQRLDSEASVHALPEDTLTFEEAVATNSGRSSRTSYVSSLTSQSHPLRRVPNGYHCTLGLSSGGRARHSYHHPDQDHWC

As to `COc1ccc(-n2nc(C(=O)NCC(=O)NCc3ccc(F)cc3)c3ccccc3c2=O)cc1`, the inhibition was 8.9% (inactive).

Take `Cc1ccc(Nc2c(-c3ccccn3)nc3cc(C)ccn23)cc1`: the inhibition is 50.4% (active).

On to `Cc1[nH]c2ccccc2c1/C=N/Nc1nncn1N`, for which the inhibition was -14.7% (inactive).

`Cc1ccc(CNC(=O)c2ccc3c(c2)NC(=O)CS3)cc1`: the inhibition is -5.9% (inactive).

`Cc1ccc(N=CC=C2OC(C)(C)C(C)(C)O2)cc1`: the inhibition is 1.3% (inactive).

`COc1ccccc1OCC(=O)N/N=C/C=C/c1ccc([N+](=O)[O-])o1`: the inhibition is 54.5% (active).

Consider `O=C(Nc1ccc(S(=O)(=O)Nc2nccs2)cc1)c1ccc(F)cc1`, for which the inhibition is 11.1% (inactive).

With `CC(=O)Nc1ccc(C(=O)Nc2ccc(S(=O)(=O)N3CCOCC3)cc2)cc1`, the inhibition was -1.1% (inactive).

As to `CC1(C(=O)N2CC3(CC(c4cccc([N+](=O)[O-])c4)=NO3)C[C@H]2C(=O)NCC(N)=O)CC1` (some centres undefined), the inhibition is -4.4% (inactive).

On to `Cc1ccc(NC(=O)CN(C)c2ccc(S(=O)(=O)N3CCCC3)cn2)cc1`, for which the inhibition was -2.9% (inactive).

Take `COc1ccccc1C(=O)OCC(=O)NC1CCCC1`: the inhibition was 16.7% (inactive).

Turning to `Cc1nnc(N/N=C\c2ccc(-c3ccccc3[N+](=O)[O-])o2)n1N`, the inhibition was 45% (inactive).

Regarding `COc1ccc2c(c1)CCc1cc(C(=O)N3CCN(c4ccc(N5CCOCC5)nn4)CC3)sc1-2`, the inhibition is 13.6% (inactive).

For `COc1ccc(NC(=O)C2=C(C)NC(=O)NC2c2ccccc2[N+](=O)[O-])cc1` (centres undefined), the inhibition is -2.6% (inactive).

`N=C1S/C(=C\c2ccco2)C(=O)N1c1ccc2c(c1)OCO2`: the inhibition is 56% (active).

As for `COc1cc(N=c2ssnc2Cl)c(OC)cc1Cl`, the inhibition is 46.5% (inactive).

Turning to `O=C(Nc1nc(-c2ccco2)c(-c2ccco2)s1)C1CC(=O)N(c2ccc3c(c2)OCCO3)C1` (centres undefined), the inhibition was 66.7% (active).

For `CCn1c(=O)c(=O)[nH]c2cc(C(=O)Nc3ccc(S(=O)(=O)N4CCCC4)cc3)ccc21`, the inhibition was 19.2% (inactive).

As for `COc1cc(OC)c(C2CC(=O)N3CN(c4ccccc4C)CSC3=C2C#N)cc1OC` (centres undefined), the inhibition is 73.1% (active).

Take `CC1CN=C(Nc2cccc(S(=O)(=O)N(C)C)c2)S1` (centres undefined): the inhibition is -0.9% (inactive).

Turning to `O=C(Nc1nc(-c2ccco2)c(-c2ccco2)s1)C1CCC1`, the inhibition is 58.1% (inactive). For the same compound, under setting [1], the inhibition came to 1.4%.

Regarding `O=c1cc(/N=C/c2coc3cc(Br)ccc3c2=O)[nH]c(=S)[nH]1`, the inhibition is 14.4% (inactive).

Consider `O=C1c2ccccc2C(=O)N1c1cccc(-c2nc3ccccc3o2)c1`, for which the inhibition is 19.2% (inactive).

As to `COc1ccc(N=C2NC(=O)/C(=C\c3ccco3)S2)cc1`, the inhibition is 81.2% (active).

In the case of `O=c1[nH]c2ccccc2c2nc3ccccn3c12`, the inhibition was 23.2% (inactive).

With `CC(=O)c1sc2nc(CSc3nncn3C)[nH]c(=O)c2c1C`, the inhibition was 22.1% (inactive).

On to `Cc1oc(-c2ccccc2F)nc1CS(=O)(=O)CC(=O)N1CCCCCC1`, for which the inhibition was -4.2% (inactive).

Consider `Cn1cnnc1SCC(=O)Nc1sccc1C#N`, for which the inhibition was 2.2% (inactive).

As for `O=C(c1ccco1)C(O)c1ccco1` (centres undefined), the inhibition is 16.7% (inactive).

Turning to `O=C(/C=C/c1ccc(Br)o1)NCc1ccccc1`, the inhibition was 76.8% (inactive). Also, the inhibition under setting [1] came out at 13.4%.

As to `COc1ccc(NC2CCCN(C(=O)c3csc(C(C)C)n3)C2)cc1OC` (centres undefined), the inhibition was -10% (inactive).

On to `COc1ccc(NC(=S)Nc2cccc3cnccc23)cc1`, for which the inhibition was 77.7% (active).

As for `CCOc1cccc(NC(=O)c2cccc(F)c2)c1`, the inhibition was 2.7% (inactive).

For the compound `COc1ccccc1N(CC(=O)N(CC(C)C)CC(C)C)S(=O)(=O)c1cccs1`, the inhibition is -4.4% (inactive).

For the compound `COC(=O)c1ccc(NC(=O)CCn2cccc2)cc1`, the inhibition is 3.2% (inactive).

As to `CCN=C1NN=C(c2cc(C)n(Cc3ccco3)c2C)CS1`, the inhibition is 57.5% (active).

Regarding `O=C(N/N=C/c1ccc([N+](=O)[O-])cc1)c1cc(C2CC2)[nH]n1`, the inhibition was -0.6% (inactive).

Regarding `CC(C)(C)SCCNC(=O)CN1C(=O)c2cccc3cccc1c23`, the inhibition was 35.7% (inactive).

For the compound `Cc1cc(C)c(C#N)c(N2CCN(S(=O)(=O)Cc3ccccc3)CC2)n1`, the inhibition was 1% (inactive).

In the case of `Cc1cc(C(=O)COc2cccnc2[N+](=O)[O-])c(C)n1Cc1ccco1`, the inhibition was 78.9% (active).

Consider `COc1cccc(C2CC(=O)N3CN(c4cccc(Cl)c4C)CSC3=C2C#N)c1OC` (centres undefined), for which the inhibition is 73.5% (active).

`Cc1sc(NC(=O)CN(Cc2ccc(F)cc2)C(=O)C(C)C)c(C(N)=O)c1C`: the inhibition is -9.6% (inactive).

With `CSc1nc(C)cc(-n2cc(F)c(=O)[nH]c2=O)n1`, the inhibition was -1.3% (inactive).

Turning to `COc1cc(CNc2ccc3[nH]c(=O)[nH]c3c2)cc(Br)c1OCC(=O)NC(C)(C)C`, the inhibition was -33% (inactive).

Regarding `CCOC(=O)C1CCN(C(=O)Nc2ccc3nccnc3c2)CC1`, the inhibition was 24.5% (inactive).

`CCOC(=O)/C(C#N)=C/c1cccc(F)c1`: the inhibition is 15.3% (inactive).

For the compound `CCOc1cc(C(c2c(C)[nH][nH]c2=O)c2c(C)[nH][nH]c2=O)cc(Br)c1OC`, the inhibition is 5.6% (inactive).

Consider `CCOC(=O)c1cnn(-c2nc(-c3ccccc3)nc3c2COC(C)(C)C3)c1N`, for which the inhibition is -0.5% (inactive).

Consider `Fc1cccc2sc(Nc3nnc(-c4ccccc4)o3)nc12`, for which the inhibition was 38.5% (inactive).

Consider `Cc1ccc(NC(=O)NC(=O)CSc2nnnn2C)c(C)c1`, for which the inhibition is -7.8% (inactive).

In the case of `Cc1nc2ccc(NC(=O)N(C(C)C)C(C)C)cc2s1`, the inhibition was 10.4% (inactive).

Turning to `Cc1ccc(NC(=O)Cn2sc3nc(C)cc(C)c3c2=O)c(Cl)c1`, the inhibition was 70.3% (active).

Take `NC(=S)n1[nH]c(-c2ccc([N+](=O)[O-])cc2)c(N=Nc2ccccc2[N+](=O)[O-])c1=O`: the inhibition was 69.4% (inactive). In addition, the inhibition under setting [1] came out at 20.6%.

`COc1cccc(NS(=O)(=O)c2ccc3c(c2)C2C=CCC2C(c2ccc(C(=O)O)cc2)N3)c1` (centres undefined): the inhibition is 56.4% (active). Further, under setting [1], the inhibition worked out at 55%.

For the compound `COC(=O)C1=C(C)NC(C)=C(C(=O)OCC2CCCO2)C1c1cccc(Br)c1` (centres undefined), the inhibition is 13.6% (inactive).

For the compound `Cc1ccc(Nc2nc(=O)c3cccnc3s2)c(Br)c1`, the inhibition was -13% (inactive).

Take `COc1ccc(C2=CC(c3c(C)nn(-c4ccccc4)c3Cl)n3nnnc3N2)cc1OC` (centres undefined): the inhibition was 24.3% (inactive).

Turning to `CC(C(=O)O)N1C(=O)/C(=C/C=C/c2ccco2)SC1=S` (centres undefined), the inhibition was 77.7% (active).

Regarding `CC(C)Cn1c(N)c(C(=O)COC(=O)c2cc(-c3ccco3)nc3ccccc23)c(=O)n(C)c1=O`, the inhibition was 19.7% (inactive).

Regarding `N#C/C(=C/c1ccc(N2CCOCC2)o1)c1ccc(Br)cc1`, the inhibition was 39.6% (inactive).

On to `COc1ccc(N2CCN(CCNC(=O)Nc3cccc(C)c3C)CC2)cc1`, for which the inhibition was 0.6% (inactive).

Regarding `Cc1ccc(C(=O)c2ccccc2C(=O)OCC(=O)NC(C)(C)C)cc1`, the inhibition is -3.7% (inactive).

Take `COC(=O)c1c(C)oc(C)c1S(=O)(=O)N(Cc1ccccc1)C(C)C`: the inhibition is -16.1% (inactive).

On to `OCCN(CCO)c1ncnc2c1sc1nc(N3CCOCC3)c3c(c12)CCCC3`, for which the inhibition was 16.9% (inactive).

Take `COc1ccc(OC)c(NC(=O)CCC(=O)N(Cc2ccc(OC)c(OC)c2)c2nccs2)c1`: the inhibition is 0.5% (inactive).

In the case of `CCc1ccc(C2CC(=O)N3CN(c4ccccc4)CSC3=C2C#N)cc1` (centres undefined), the inhibition is 88% (inactive). Also, the inhibition under setting [1] was 42.4%.

Regarding `Cc1cc(C)c(NC(=O)CSc2nc3ccc(N4C(=O)c5ccccc5C4=O)cc3s2)c(C)c1`, the inhibition is 55.2% (active).

In the case of `c1ccc2c(c1)nc(NCCN1CCOCC1)c1nncn12`, the inhibition was 6.6% (inactive).

For the compound `COc1cc(CN(C(=O)c2ccco2)C2CCS(=O)(=O)C2)cc(OC)c1OC` (centres undefined), the inhibition was 11.2% (inactive).

For the compound `Cc1ccc(S(=O)(=O)N2c3ccccc3OCC2C(C)(C)C)cc1` (centres undefined), the inhibition was 1.7% (inactive).

With `COc1ccccc1NC(=O)c1c(NC(=O)CCC(=O)O)sc2c1CCCCC2`, the inhibition was 25% (inactive).

As for `COCCCNC(=O)c1cc2c(-c3ccc(Cl)cc3)nn(C)c2s1`, the inhibition was 13% (inactive).

On to `O=C(COC(=O)CCC(=O)c1cccs1)NCc1cccs1`, for which the inhibition is -3.4% (inactive).

For the compound `COc1ccc(-c2cc(-c3ccccc3)nc(=O)[nH]2)cc1`, the inhibition was 0.5% (inactive).

Turning to `O=C1CSC(c2ccccc2)N1c1nnc(C23CC4CC(CC(C4)C2)C3)s1` (centres undefined), the inhibition is 1.5% (inactive).

On to `Nc1c(C(=O)N/N=C/c2cccnc2)oc2nc(-c3ccco3)cc(-c3ccco3)c12`, for which the inhibition is 44.8% (inactive).

For `CCc1ccc(CN2CCC(n3nccc3NC(=O)c3ccc4c(c3)OCO4)CC2)cc1`, the inhibition was 2.8% (inactive).

As to `CCc1ccccc1NC(=O)COc1ccc(N2CC(C(N)=O)CC2=O)cc1` (centres undefined), the inhibition is 11.4% (inactive).

For `N/C(=N\C(=S)Nc1ccccc1)c1ccccc1`, the inhibition was 5.2% (inactive).

With `CC(C)CNC(=O)c1ccccc1Oc1ccccc1`, the inhibition was 3.1% (inactive).

As to `CC1=NN(c2ccc(C)cc2)C(=O)/C1=C/c1ccc(-c2cc([N+](=O)[O-])ccc2O)o1`, the inhibition was 44.4% (inactive).

On to `O=C1C2C3C=CC(C3)C2C(=O)N1c1n[nH]c(-c2ccccc2)n1` (centres undefined), for which the inhibition is 11% (inactive).

`Cc1nc2sc(C(c3cccc(F)c3)N3CCN(C(=O)c4ccco4)CC3)c(O)n2n1` (centres undefined): the inhibition is 3.9% (inactive).

As for `O=C(NCCCN1CCOCC1)c1sc2cc([N+](=O)[O-])ccc2c1Cl`, the inhibition was 67.7% (active).

Take `COc1cc(C2CC(=O)N3CN(Cc4ccccc4)CSC3=C2C#N)ccc1OCc1ccccc1` (centres undefined): the inhibition is 82.7% (inactive). For the same compound, the inhibition under setting [1] came out at 44.4%.

With `CC1=CC(=C(C#N)C#N)C=C(C)N1Cc1ccccc1`, the inhibition is -8.3% (inactive).

Take `Cc1cc(C(=O)OCC(=O)Nc2cc(S(=O)(=O)N(C)C)ccc2C)c2ccccc2n1`: the inhibition is -2.8% (inactive).

With `CCc1ccc2nc(NC(=O)c3ccc(N4C(=O)CCC4=O)cc3)sc2c1`, the inhibition was 32.1% (inactive).

For the compound `COc1ccc(C(=O)Nc2ccc(Cl)cc2C(=O)NCCO)cc1`, the inhibition is -1.8% (inactive).

With `N=C1S/C(=C\c2ccco2)C(=O)N1c1nccs1`, the inhibition is 50% (active).

In the case of `O=[N+]([O-])c1ccc(/C=N\NS(=O)(=O)c2ccc(F)cc2)o1`, the inhibition is -7% (inactive).

As to `O=c1cc(O)c2sc(Nc3cccc(C(F)(F)F)c3)nc2[nH]1`, the inhibition is 66.6% (active).

On to `Cc1ccc(NC(=S)Nc2cccc3cnccc23)cc1`, for which the inhibition was 21.8% (inactive).

(Values after PubChem BioAssay AID2073 (Sanford-Burnham Center for Chemical Genomics, 2009).)
